Experimental data from article PMC5540273 (PLoS ONE, 2017).
Where “and” joins values, the source holds several entries; their conditions need not be identical. Equal values may be shown once. Read-outs that look alike come from different tables or passages of the source.

Legend:
MEK2 = system: T1, MEK2; details: concentration: 1 μM, replicates: in singlicate; n = 1
T1 construct: gene MAP2K2

MEK3 = system: T2, MEK3; details: concentration: 1 μM, replicates: in singlicate; n = 1
T2 construct: gene MAP2K3

MEK4 = system: T3, MEK4; details: n = 1
T3 construct: gene MAP2K4

MEK5 = system: T4, MEK5; details: n = 1
T4 construct: gene MAP2K5

MEK6 = system: T5, MEK6; details: concentration: 1 μM, replicates: in singlicate; n = 1
T5 construct: gene MAP2K6

MELK = details: n = 1
MERTK = details: n = 1
MET = details: concentration: 1 μM, replicates: in singlicate; n = 1
MINK = system: T6, MINK; details: concentration: 1 μM, replicates: in singlicate; n = 1
T6 construct: gene MINK1

MKK7 = details: concentration: 1 μM, replicates: in singlicate; n = 1
MKNK1 = details: concentration: 1 μM, replicates: in singlicate; n = 1
MKNK2 = details: n = 1
MLCK = system: T7, MLCK; details: n = 1
T7 construct: gene MYLK3

MLK1 = system: T8, MLK1; details: concentration: 1 μM, replicates: in singlicate; n = 1
T8 construct: gene MAP3K9

MLK2 = details: concentration: 1 μM, replicates: in singlicate; n = 1
MLK3 = details: n = 1
MRCKA = details: n = 1
MRCKB = system: T9, MRCKB; details: n = 1
T9 construct: gene CDC42BPB

MST1R = details: n = 1
MST1 = system: T10, MST1; details: n = 1
T10 construct: gene STK4

[1] = concentration: 1 μM, replicates: in singlicate
[2] = concentration: 1 μM,replicates: in singlicate, 1 µM
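Note: KINOMEscan kinase panel screen.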

Cn1ccc2ncnc(Oc3ccc(NC(=O)Nc4ccccc4)cc3)c21
%Inh (MEK2): 20%
%Inh (MEK3): 20%
%Inh (MEK4; [1]): 0%
%Inh (MEK5; [1]): 39%
%Inh (MEK6): 0%
%Inh (MELK; [1]): 16%
%Inh (MERTK; [1]): 0%
%Inh (MET): 28%
%Inh (MINK): 16%
%Inh (MKK7): 20%
%Inh (MKNK1): 13%
%Inh (MKNK2; [1]): 43%
%Inh (MLCK; [1]): 0%
%Inh (MLK1): 0%
%Inh (MLK2): 0%
%Inh (MLK3; [1]): 19%
%Inh (MRCKA; [1]): 0%
%Inh (MRCKB; [1]): 16%
%Inh (MST1R; [1]): 10%
%Inh (MST1; [1]): 0%

Cl.NC(=O)c1cccc(Nc2nccc(Nc3ccc(Oc4cccc(Cl)c4)c(Cl)c3)n2)c1 [GW659008]
%Inh (MEK2): 14%
%Inh (MEK3): 0%
%Inh (MEK4; [1]): 22%
%Inh (MEK5; [1]): 99.7%
%Inh (MEK6): 0%
%Inh (MELK; [1]): 0%
%Inh (MERTK; [1]): 33%
%Inh (MET): 37%
%Inh (MINK): 0%
%Inh (MKK7): 0%
%Inh (MKNK1): 8%
%Inh (MKNK2; [1]): 4%
%Inh (MLCK; [1]): 0%
%Inh (MLK1): 0%
%Inh (MLK2): 33%
%Inh (MLK3; [1]): 0%
%Inh (MRCKA; [1]): 26%
%Inh (MRCKB; [1]): 0%
%Inh (MST1R; [1]): 0%
%Inh (MST1; [1]): 15%

Cc1cc(-c2ccc3c(c2)CC[C@@H](N[C@@H](C)c2ccccc2)C3)cnc1N.Cl [GW412617]
%Inh (MEK2): 12%
%Inh (MEK3): 0%
%Inh (MEK4; [1]): 34%
%Inh (MEK5; [1]): 55%
%Inh (MEK6): 0%
%Inh (MELK; [1]): 36%
%Inh (MERTK; [1]): 26%
%Inh (MET): 0%
%Inh (MINK): 40%
%Inh (MKK7): 1%
%Inh (MKNK1): 13%
%Inh (MKNK2; [1]): 3%
%Inh (MLCK; [1]): 0%
%Inh (MLK1): 0%
%Inh (MLK2): 15%
%Inh (MLK3; [1]): 32%
%Inh (MRCKA; [1]): 0%
%Inh (MRCKB; [1]): 4%
%Inh (MST1R; [1]): 38%
%Inh (MST1; [1]): 1%

Cc1cc(N2Cc3ccccc3C2)nc(Nc2ccc(S(=O)(=O)N3CCOCC3)cc2)n1.Cl [GSK1669917]
%Inh (MEK2): 0%
%Inh (MEK3): 0%
%Inh (MEK4; [1]): 0%
%Inh (MEK5; [1]): 9%
%Inh (MEK6): 0%
%Inh (MELK; [1]): 0%
%Inh (MERTK; [1]): 9%
%Inh (MET): 0%
%Inh (MINK): 20%
%Inh (MKK7): 0%
%Inh (MKNK1): 0%
%Inh (MKNK2; [1]): 0%
%Inh (MLCK; [1]): 0%
%Inh (MLK1): 0%
%Inh (MLK2): 0%
%Inh (MLK3; [1]): 15%
%Inh (MRCKA; [1]): 1%
%Inh (MRCKB; [1]): 0%
%Inh (MST1R; [1]): 0%
%Inh (MST1; [1]): 0%

COc1ccc(Nc2nccc(NCCNC(=O)Nc3ccccc3F)n2)cc1 [GSK1379901]
%Inh (MEK2): 8%
%Inh (MEK3): 0%
%Inh (MEK4; [1]): 11%
%Inh (MEK5; [1]): 56%
%Inh (MEK6): 0%
%Inh (MELK; [1]): 0%
%Inh (MERTK; [1]): 24%
%Inh (MET): 0%
%Inh (MINK): 11%
%Inh (MKK7): 55%
%Inh (MKNK1): 24%
%Inh (MKNK2; [1]): 13%
%Inh (MLCK; [1]): 0%
%Inh (MLK1): 0%
%Inh (MLK2): 0%
%Inh (MLK3; [1]): 25%
%Inh (MRCKA; [1]): 23%
%Inh (MRCKB; [1]): 0%
%Inh (MST1R; [1]): 16%
%Inh (MST1; [1]): 0%

Fc1cccc(COc2nnc(-c3ccc4c(c3)CCO4)o2)c1
%Inh (MEK2): 4%
%Inh (MEK3): 0%
%Inh (MEK4; [1]): 0%
%Inh (MEK5; [1]): 9%
%Inh (MEK6): 0%
%Inh (MELK; [1]): 19%
%Inh (MERTK; [1]): 0%
%Inh (MET): 0%
%Inh (MINK): 1%
%Inh (MKK7): 13%
%Inh (MKNK1): 0%
%Inh (MKNK2; [1]): 0%
%Inh (MLCK; [1]): 7%
%Inh (MLK1): 0%
%Inh (MLK2): 19%
%Inh (MLK3; [1]): 0%
%Inh (MRCKA; [1]): 0%
%Inh (MRCKB; [1]): 1%
%Inh (MST1R; [1]): 10%
%Inh (MST1; [1]): 0%

O=C(Nc1n[nH]c2nc(-c3nccs3)c(Br)cc12)C1CC1 [SB-742251]
%Inh (MEK2): 0%
%Inh (MEK3): 0%
%Inh (MEK4; [1]): 13%
%Inh (MEK5; [1]): 74%
%Inh (MEK6): 0%
%Inh (MELK; [1]): 0%
%Inh (MERTK; [1]): 12%
%Inh (MET): 0%
%Inh (MINK): 20%
%Inh (MKK7): 0%
%Inh (MKNK1): 59%
%Inh (MKNK2; [1]): 51%
%Inh (MLCK; [1]): 48%
%Inh (MLK1): 0%
%Inh (MLK2): 0%
%Inh (MLK3; [1]): 0%
%Inh (MRCKA; [1]): 3%
%Inh (MRCKB; [1]): 0%
%Inh (MST1R; [1]): 18%
%Inh (MST1; [1]): 3%

CCCc1ccc(S(=O)(=O)NC2CCN(c3ccnc(Nc4ccc(F)cc4)n3)C2)cc1 (stereo not shown) [GSK1379715]
%Inh (MEK2): 0%
%Inh (MEK3): 0%
%Inh (MEK4; [1]): 28%
%Inh (MEK5; [1]): 0%
%Inh (MEK6): 100%
%Inh (MELK; [1]): 0%
%Inh (MERTK; [1]): 0%
%Inh (MET): 0%
%Inh (MINK): 0%
%Inh (MKK7): 0%
%Inh (MKNK1): 0%
%Inh (MKNK2; [1]): 8%
%Inh (MLCK; [1]): 0%
%Inh (MLK1): 0%
%Inh (MLK2): 0%
%Inh (MLK3; [1]): 0%
%Inh (MRCKA; [1]): 12%
%Inh (MRCKB; [1]): 0%
%Inh (MST1R; [1]): 7%
%Inh (MST1; [1]): 0%

COc1cc2nccc(Nc3ccc(NC(=O)c4ccc(C)cc4)c(O)c3)c2cc1OC.Cl [GW440132]
%Inh (MEK2): 0%
%Inh (MEK3): 0%
%Inh (MEK4; [1]): 19%
%Inh (MEK5; [1]): 99.9%
%Inh (MEK6): 0%
%Inh (MELK; [1]): 0%
%Inh (MERTK; [1]): 5%
%Inh (MET): 0%
%Inh (MINK): 0%
%Inh (MKK7): 0%
%Inh (MKNK1): 0%
%Inh (MKNK2; [1]): 5%
%Inh (MLCK; [1]): 0%
%Inh (MLK1): 0%
%Inh (MLK2): 0%
%Inh (MLK3; [1]): 33%
%Inh (MRCKA; [1]): 13%
%Inh (MRCKB; [1]): 8%
%Inh (MST1R; [1]): 0%
%Inh (MST1; [1]): 1%

COc1cc2ncnc(Nc3ccc4nc(-c5ccccc5)[nH]c4c3)c2cc1OC.Cl [GW282450]
%Inh (MEK2): 0%
%Inh (MEK3): 3%
%Inh (MEK4; [1]): 21%
%Inh (MEK5; [1]): 90%
%Inh (MEK6): 0%
%Inh (MELK; [1]): 7%
%Inh (MERTK; [1]): 0%
%Inh (MET): 0%
%Inh (MINK): 1%
%Inh (MKK7): 0%
%Inh (MKNK1): 2%
%Inh (MKNK2; [1]): 2%
%Inh (MLCK; [1]): 0%
%Inh (MLK1): 0%
%Inh (MLK2): 0%
%Inh (MLK3; [1]): 33%
%Inh (MRCKA; [1]): 14%
%Inh (MRCKB; [1]): 14%
%Inh (MST1R; [1]): 26%
%Inh (MST1; [1]): 0%

CSc1nn2c(=O)cc(N3CCOCC3)nc2n1Cc1cccc(C(F)(F)F)c1C [GSK2363608]
%Inh (MEK2): 0%
%Inh (MEK3): 0%
%Inh (MEK4; [2]): 17% and 30%
%Inh (MEK5; [2]): 12% and 0%
%Inh (MEK6): 0%
%Inh (MELK; [2]): 6% and 0%
%Inh (MERTK; [2]): 0% and 18%
%Inh (MET): 0%
%Inh (MINK): 0%
%Inh (MKK7): 0%
%Inh (MKNK1): 0%
%Inh (MKNK2; [2]): 11% and 6%
%Inh (MLCK; [2]): 0% and 11%
%Inh (MLK1): 0%
%Inh (MLK2): 0%
%Inh (MLK3; [2]): 17% and 0%
%Inh (MRCKA; [2]): 23% and 17%
%Inh (MRCKB; [2]): 0% and 5%
%Inh (MST1R; [2]): 35% and 48%
%Inh (MST1; [2]): 11% and 0%
